Results on 40 compounds are retold here after PubChem BioAssay (NCI).

This is part of a sample that, as a whole, favours compounds with a hit. Of some 83,000 tested, about 20% had one in any assay.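 Note: values are percent growth. 100 is the growth of untreated cells, values between 100 and 0 indicate rising inhibition; between -100 and 0 indicates cell death.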 Unmarked numbers belong to inactive results. Active and inactive are the calls of the source.

The subject of the assay is U251 CNS. The experiment in a line: NCI-60 one-dose screen, 48 h (100 = growth as untreated, 0 = no growth, -100 = all killed). To be noted: 10 µM unless noted. How it is done:
Growth inhibition of the U251 human tumor cell line is measured as a screen for anti-cancer activity. Cells are grown in 96 well plates and exposed to the test compound for 48 hours. Compounds are tested at a single concentration, which is 10^-5 M for most compounds. The reported endpoint is percent growth (GI% or GIPRCNT), where numbers from 0 - 100% represent growth inhibition, and numbers from -100% - 0 represent cell death. For example, a value of 40 represents 60% growth inhibition. A value of 0 means no net growth occurred over the course of the experiment. A value of -40 indicates 40% of cells at the beginning of the experiment died by the end of the experiment. A value of -100 means all cells are dead at the end of the experiment.
NCI-60 Human Tumor Cell Lines Screen was performed using the standard one-dose NCI protocol, which is described in more detail at https://dtp.cancer.gov/discovery_development/nci-60/default.htm.
Compounds with GIPRCNT values below 10 were considered active. Activity score was based on GIPRCNT using the following formula: […]
Score is 0 for GIPRCNT values of 100 or above, 50 for GIPRCNT values of 0, and 100 for GIPRCNT values of -100.
In the case of `O=C(c1ccc(Cl)cc1)C1[C@H](c2ccc(Cl)cc2)[C@@H](c2ccccc2)NC12C(=O)Nc1ccc(Br)cc12` (stereo not given in full), the growth is 28.3%.
`Clc1ccc(-c2cn3cc(Cc4ccc(Cl)c(Cl)c4)sc3n2)cc1`: the growth is 93.7%.
For `O=C1Nc2cc(Cl)ccc2/C1=C\c1ccc(OCc2ccc(Br)cc2F)cc1`, the growth is -68.5% (active).
The value for `CC1=C(C)C(=O)C(Nc2cccc(C(F)(F)F)c2)=C(Cl)C1=O` was 79%.
For the compound `Clc1ccc2c(NCCCN3CCOCC3)c3oc4ccc(Cl)cc4c3nc2c1`, the growth was 44.1%.
The value for `Fc1ccc(-c2cc3nc(C(Cl)Cl)nc(-c4ccc(Cl)cc4)n3n2)cc1` was -58.1% (active).
Consider `Cc1cc2nc3c4cc(Cl)ccc4n(CC(=S)NCCN(C)C)c3nc2cc1C`, for which the growth is -54.8% (active).
As for `C=CCn1c(SCC(=O)c2ccccc2)nnc1-c1c[nH]c2ccccc12`, the growth was 107%.
For the compound `Cc1ccc(CNS(=O)(=O)/N=C2\NC(=O)NC2=C(Cl)Cl)cc1`, the growth is 39.1%.
Turning to `CCN1CCN(S(=O)(=O)c2oc(-c3ccc(Cl)cc3)nc2C#N)CC1`, the growth was 96.6%.
The value for `Cc1cccc2sc(/N=C(\N)C(Br)Br)nc12` was 9.02% (active); that for `COc1ccc(C(=O)c2cc(C(=O)/C=C/c3c(Cl)cccc3Cl)c3cc(C)ccn23)cc1` was 100%.
For the compound `CCOc1ccc([C@H]2C(C(=O)c3ccc(Cl)cc3)C3(N[C@@H]2c2ccccc2)C(=O)Nc2ccc(Br)cc23)cc1` (stereo not given in full), the growth is 13.5%.
The value for `O=C(NNc1nc2cc(F)ccc2n2c(CN3CC4(COC4)C3)ccc12)c1cnccn1` was 11.6%.
As to `COc1cc(/C=C/C(=O)c2ccc(Cl)cc2)ccc1Oc1nc(NCCO)nc(N2CCOCC2)n1`, the growth was 94%.
For the compound `Nc1c(C(=O)c2ccc(Br)cc2)oc2nc(-c3cnccn3)cc(-c3cccs3)c12`, the growth was 92.1%.
The value for `COc1ccc(N/N=C/c2c(-c3ccc(S(C)(=O)=O)cc3)nc3ccccn23)cc1` was 69.4%; that for `CS(=O)(=O)c1ccc(-c2nc3ccccn3c2/C=N/Nc2nc(-c3ccc(Cl)cc3)cs2)cc1` was 108%; that for `CN(C)CCCNc1c2ccccc2nc2c1oc1ccc(Cl)cc12` was 33.4%.
Regarding `O=C(N/N=C/c1ccc([N+](=O)[O-])o1)c1[nH]c2ccc(Br)cc2c1-c1ccccc1`, the growth is 13.3%.
Consider `Nc1c(C(=O)Nc2ccc(C(F)(F)F)cc2)sc2nc(-c3cnccn3)cc(-c3cccs3)c12`, for which the growth is 79.5%.
Regarding `CN(C)CCCOc1c2ccccc2nc2c1oc1ccc(Cl)cc12`, the growth is 16.7%.
In the case of `C#Cc1nc(C2=C(C)C(OC(=O)CCC(=O)O)CC2)cs1` (stereo not given), the growth was 106%.
For `COc1ccc(-c2cc(C(=O)N=Nc3c(O)[nH]c4ccccc34)c3ccccc3n2)cc1OC`, the growth was 95.3%.
On to `N#Cc1nc(-c2ccccc2)oc1N1CC[C@@H](CO)C1`, for which the growth is 103%.
For `O=c1[nH]c2ccccc2cc1CSc1ccccc1Nc1nccc(-c2ccc(C(F)(F)F)cc2)n1`, the growth is 47.5%.
As to `Clc1ccc2c(NCCCn3ccnc3)c3oc4ccc(Cl)cc4c3nc2c1`, the growth was 60.5%.
The value for `N#Cc1nc(-c2ccccc2)oc1S(=O)(=O)N1CCN(CCc2ccccn2)CC1` was 88%.
As for `O=C1c2c(c3c4cc(Br)ccc4[nH]c3c3ccc4ccccc4c23)C(=O)N1CCO`, the growth was 74.3%.
`CS(=O)(=O)c1ccc(-c2nc3ccccn3c2C=Nc2ccc(Cl)cc2)cc1`: the growth is 91.9%.
As to `O=C(Oc1ccc2ccc(=O)oc2c1)c1ccc(Cl)cc1`, the growth is 106%.
For the compound `CC(=O)Oc1ccccc1C(=O)Nc1ccc(C(=O)/C=C/c2cccs2)cc1`, the growth is 99.4%.
For the compound `O=C1C2=C(C(=O)c3c(O)cccc31)C(c1ccco1)c1sc(=O)[nH]c1S2` (stereo not given), the growth was 11.5%.
Take `C#Cc1nc(C2=C(C)/C(=N/OCc3ccccc3)CC2)cs1`: the growth was 37.6%.
The value for `CCOC(=O)c1c(Nc2ccccc2)nn2c(N)c(C#N)c(-c3ccccc3)nc12` was 74.6%.
Turning to `O=C(CCN1C(=O)/C(=C/c2ccccc2F)SC1=S)N1CCOCC1`, the growth is 94.4%.
On to `CCCC(=O)NC(c1cccc(N(C)C)c1)c1cc(C)c2cccnc2c1O` (stereo not given), for which the growth is 55.5%.
With `COc1cc(-c2nc3ccc(-c4nnc(SCC(=O)Nc5ccc(C(=O)/C=C/c6ccc(Cl)cc6)cc5)o4)cc3[nH]2)cc(OC)c1OC`, the growth is 77.6%.
In the case of `Cc1nc2cnc(N)c(C#Cc3cncc(C(=O)Nc4ccc(Cl)c(C(F)(F)F)c4)c3)c2nc1C`, the growth was 77.4%.
For the compound `COc1cc(/C=C/C(=O)c2ccc(C(F)(F)F)cc2)ccc1Oc1nc(NCCO)nc(N2CCOCC2)n1`, the growth is 70.1%.
